In PubChem BioAssay (EPA / NIEHS):
Activity calls are given as the source filed them. Rule for the calls: active = hit-call score of the fitted dose curve at least 0.9, where 1 is the maximum; inactive = score below 0.9.

assay: APR_HepG2_NuclearSize_72hr: Apredica 72-hour HepG2 Assay for Nuclear Size (AID 2282925); settings: high-content imaging, actives raise or lower the signal
Procedure: APR_HepG2_72hr is a cell-based, multiplexed-readout assay that uses HepG2, a human liver cell line, with measurements taken at 72 hours after chemical dosing in a 384-well plate.APR_HepG2_NuclearSize_72hr is one of 10 assay component(s) measured or calculated from the APR_HepG2_72hr assay. It is designed to make measurements of cell phenotype, a form of morphology reporter, as detected with fluorescence intensity signals by HCS Fluorescent Imaging technology.Data from the assay component APR_HepG2_NuclearSize_72hr was analyzed into 1 assay endpoint. This assay endpoint, APR_HepG2_NuclearSize_72hr, was analyzed with bidirectional fitting relative to DMSO as the negative control and baseline of activity. Using a type of morphology reporter, measures of all nuclear dna for gain or loss-of-signal activity can be used to understand the signaling at the nuclear-level. Furthermore, this assay endpoint can be referred to as a primary readout, because this assay has produced multiple assay endpoints where this one serves a signaling function. To generalize the intended target to other relatable targets, this assay endpoint is annotated to the cell morphology intended target family, where the subfamily is organelle conformation.
Cells were treated with dimethyl sulfoxide (DMSO) as a solvent control at a final concentration of 0.5% v/v or with compounds in DMSO with a resulting final DMSO concentration of 0.5% v/v. Compound treatment was done at concentrations of 0.39, 0.78, 1.56, 3.12, 6.24, 12.5, 25, 50, 100, and 200 uM in duplicate on each plate. Cells were treated with compounds for 1, 24, or 72 hr. Carbonyl […] m-chloro-phenylhydrazone (CCCP) and taxol were used as positive controls for mitochondrial function and cytoskeletal stability, respectively; DMSO served as the negative control for this experiment. Cells were fixed by the direct addition of 50 uL formaldehyde in Hank's Balanced Salt Solution (HBSS) to a final concentration of 3.7%. After incubation in the fixation medium for 30 min at room temperature (293-298 K), cells were rinsed twice with HBSS and treated with cell permeabilization buffer (16 uL of 0.5% Triton X-100) for 10 min at room temperature (293-298 K) before labeling. For mitochondrial membrane potential and mitochondrial measurements, pre-fixed cells were incubated with 50 uL of MitoTracker Red CMXRos (Invitrogen) at a concentration of 250 nM for 30 min before fixation. In the remaining cases, post-fixed cells were labeled by incubation with a multiplexed mixture of primary antibodies in HBSS for 60 min at room temperature (293-298 K) to detect immunoreactivity of c-Jun (1:500), phospho-histone H3 (1:100), phospho-histone H2A.x (1:200), p53 (1:400), alpha-tubulin (1:200) and Hoechst 33342 (2 ug/mL). Cells were labeled for multiplexed imaging on two separate plates: a) Hoechst 33342, MitoTracker Red, phospho-histone H3, and alpha-tubulin, and b) Hoechst 33342, phospho-histone H2A.x, and c-Jun. A final rinse with HBSS (50 uL) was performed before analysis. The primary and secondary antibodies for the proteins were phospho-histone H3 (rabbit anti-phospho-histone H3 and FITC-donkey anti-rabbit IgG), phospho-histone H2A.x (mouse anti-phospho-histone H2A.x and FITC-donkey anti-mouse IgG), c-Jun (rabbit anti-phospho-c-Jun and Cy3-donkey anti-rabbit IgG), p53 (sheep anti-p53 and Cy5-donkey anti-sheep IgG), alpha-tubulin (mouse anti-alpha-tubulin and Cy5-donkey anti-mouse IgG). These antibodies are available as the CellCiphr HepG2 assay kit (Millipore).Digital images of each well were captured using a Cellomics ArrayScan VTI (Thermo Scientific Cellomics) (0.8 NA objective, 0.63x optical coupler, and XF-93 filter set) at 20x magnification. The images were acquired using the autofocus feature of the ArrayScan instrument, which entails the following steps. First, the camera focuses on channel 1 (Hoechst 33342), where nuclei are identified. Second, a Z offset of 1 um is used for capturing mitochondria (MitoTracker Red). […]

Row | Compound | outcome
1 | CCOP(=S)(OCC)OC(Cl)C(Cl)(Cl)Cl (stereo not given) | inactive
2 | CCOP(=O)(SC(C)CC)N1CCSC1=O (stereo not given) | inactive
3 | CON=C(C(=O)OC)c1ccccc1CON=C(C)c1cccc(C(F)(F)F)c1 | inactive
4 | CC1=NNC(=O)N(/N=C/c2cccnc2)C1 | inactive
5 | CCOP(=S)(OCC)Oc1ccc2c(C)c(Cl)c(=O)oc2c1 | inactive
6 | CNc1cnn(-c2cccc(C(F)(F)F)c2)c(=O)c1Cl | inactive
7 | CCOP(=O)(NC(C)C)Oc1ccc(SC)c(C)c1 (stereo not given) | inactive
8 | CN(C)[C@@H]1C(=O)C(C(N)=O)=C(O)[C@@]2(O)C(=O)C3=C(O)c4c(O)cccc4[C@@](C)(O)[C@H]3[C@H](O)[C@@H]12 | inactive
9 | CCOC(=O)COc1cc(-c2nn(C)c(OC(F)F)c2Cl)c(F)cc1Cl | inactive
10 | CCCOCC(=Nc1ccc(Cl)cc1C(F)(F)F)n1ccnc1 | inactive
11 | CCC(CC)Nc1c([N+](=O)[O-])cc(C)c(C)c1[N+](=O)[O-] | inactive
12 | N#CSCSC#N | inactive
13 | C#CC(C)(C)NC(=O)c1cc(Cl)cc(Cl)c1 | inactive
14 | CCc1cccc(C)c1N(C(=O)CCl)C(C)COC (stereo not given) | inactive
15 | CCOP(=S)(OCC)SCCSCC | inactive
16 | CCOP(=S)(Oc1cnc(C(C)(C)C)nc1)OC(C)C (stereo not given) | inactive
17 | CCCCN(CC)c1c([N+](=O)[O-])cc(C(F)(F)F)cc1[N+](=O)[O-] | inactive
18 | COP(=O)(OC)OC(Br)C(Cl)(Cl)Br (stereo not given) | inactive
19 | FC(F)C(F)(F)OCC(Cn1cncn1)c1ccc(Cl)cc1Cl (stereo not given) | inactive
20 | CCCCOC(=O)[C@@H](C)Oc1ccc(Oc2ccc(C#N)cc2F)cc1 | inactive

Row | Compound | outcome
21 | O=C(O)c1cc(Oc2ccc(C(F)(F)F)cc2Cl)ccc1[N+](=O)[O-] | inactive
22 | CCC(=O)Nc1ccc(Cl)c(Cl)c1 | inactive
23 | COc1ccc(C(=CC(=O)N2CCOCC2)c2ccc(Cl)cc2)cc1OC | inactive
24 | C[Si](Cn1cncn1)(c1ccc(F)cc1)c1ccc(F)cc1 | inactive
25 | COP(=O)(NC(C)=O)SC (stereo not given) | inactive
26 | O=[N+]([O-])c1cc(C(F)(F)F)c(Cl)c([N+](=O)[O-])c1Nc1ncc(C(F)(F)F)cc1Cl | inactive
27 | CCCCSP(=O)(SCCCC)SCCCC | inactive
28 | C#CCC1=C(C)C(OC(=O)C2C(C=C(C)C)C2(C)C)CC1=O (stereo not given) | inactive
29 | CC(C)=CC1C(C(=O)OCN2C(=O)C3=C(CCCC3)C2=O)C1(C)C (stereo not given) | inactive
30 | Cc1ccn2nc(S(=O)(=O)Nc3c(F)cccc3F)nc2n1 | inactive
31 | CN(C)C(=O)Nc1cccc(C(F)(F)F)c1 | inactive
32 | CCC(=NOC/C=C/Cl)C1=C(O)CC(C2CCOCC2)CC1=O (stereo not given) | inactive
33 | S=C1NCCN1 | inactive
34 | CCCOc1nn(C(=O)NS(=O)(=O)c2ccccc2C(=O)OC)c(=O)n1C | inactive
35 | CC1(C(=O)Nc2ccc(O)c(Cl)c2Cl)CCCCC1 | inactive
36 | CC(C1CC1)C(O)(Cn1cncn1)c1ccc(Cl)cc1 (stereo not given) | inactive
37 | Cc1cc(C2CC2)nc(Nc2ccccc2)n1 | inactive
38 | CC(C)[C@H](C(=O)O[C@H](C#N)c1cccc(Oc2ccccc2)c1)c1ccc(Cl)cc1 | inactive
39 | CCOC(=O)CC(SP(=O)(OC)OC)C(=O)OCC (stereo not given) | inactive
40 | CSC1=N[C@@](C)(c2ccccc2)C(=O)N1Nc1ccccc1 | inactive
